Structures are written as SMILES. Where “and” joins values, the source holds several entries; their conditions need not be identical. Equal entries are not always repeated. Where two headings read alike, the source gives them in different places.

21 molecules from article PMC5540273 (PLoS ONE, 2017) can be followed below.

One test deals with CDKL2. The note with it: concentration: 1 μM, replicates: in singlicate, n = 1.
Another test relates to CDKL3. The settings on record: concentration: 1 μM, replicates: in singlicate, n = 1.
The next test relates to CDKL5. The note with it: concentration: 1 μM, replicates: in singlicate, n = 1.
The subject of another test is CHEK1. The settings on record: concentration: 1 μM, replicates: in singlicate, n = 1.
The subject of another test is CHEK2. The note with it: concentration: 1 μM, replicates: in singlicate; n = 1.
The subject of the next test is CIT. The note with it: concentration: 1 μM, replicates: in singlicate, n = 1.
In a further test the test system is CLK1. The note with it: concentration: 1 μM, replicates: in singlicate, n = 1.
A further test has as its system CLK2. The note with it: concentration: 1 μM, replicates: in singlicate, n = 1.
The next test deals with CLK3. The settings on record: concentration: 1 μM, replicates: in singlicate, n = 1.
A further test deals with CLK4. The settings on record: concentration: 1 μM, replicates: in singlicate, n = 1.
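Further: KINOMEscan kinase panel screen.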

`Cl.c1ccc(Cn2ncc3cc(Nc4ncnc5ccccc45)ccc32)cc1` [GW273749]: the “%Inh” value in the test with CDKL2 is 8%; in the test with CDKL3, 0%; in the test with CDKL5, 3%; in the test on CHEK1, 0%; with CHEK2 it was 30%; in the test with CIT, 26%. The “%Inh” value came to 42% with CLK1, 6% with CLK2, 0% in the test on CLK3 and 4% in the test on CLK4.
With `CC(C)(C)c1ccc(-n2cnc3c(N)ncnc32)cc1` [SKF-97263], the “%Inh” value in the test on CDKL2 stood at 0%; in the test with CDKL3, 0%; in the test with CDKL5, 0%; in the test with CHEK1 it was 34%; in the test with CHEK2 it was 0%; in the test on CIT, 31%. Further, the “%Inh” value with CLK1 was 36%; in the test with CLK2, 20%; in the test on CLK3, 19%; in the test with CLK4, 50%.
`Cc1cc(N2CCC(NS(=O)(=O)c3ccc(F)cc3)CC2)nc(Nc2cccc(C#N)c2)n1.O=C(O)C(F)(F)F` [GSK1653537]: the “%Inh” value was 24% with CDKL2; 0% with CDKL3; 0% with CDKL5; 4% in the test with CHEK1; 0% in the test with CHEK2; 0% with CIT. For the same molecule, the “%Inh” value with CLK1 is on record as 14%; in the test on CLK2, 0%; in the test on CLK3, 0%; with CLK4 it was 25%.
For the molecule `FC(F)(F)c1ccc(-c2cc(-c3c[nH]nc3-c3ccccn3)ccn2)cc1` [GW599550], the “%Inh” value with CDKL2 worked out at 21%; in the test on CDKL3, 0%; with CDKL5, 0%; in the test on CHEK1 it was 0%; in the test with CHEK2 it was 16%; with CIT it was 37%. The “%Inh” value with CLK1 amounted to 8%; in the test on CLK2, 4%; in the test with CLK3 it was 5%; in the test on CLK4 it was 29%.
For the molecule `Clc1cccc(-c2nc(Nc3ccncc3)c3ccccc3n2)c1` [GW873004], the “%Inh” value is 35% in the test on CDKL2; 13% in the test on CDKL3; 3% with CDKL5; 0% in the test with CHEK1; 0% with CHEK2; 57% in the test with CIT. In addition, the “%Inh” value in the test with CLK1 came out at 14%; with CLK2, 0%; in the test on CLK3 it was 35%; in the test on CLK4, 52%.
Regarding `O=C(Nc1ccccc1F)NC1CCN(c2ccnc(Nc3ccc(F)cc3)n2)C1` (stereo not drawn) [GSK1379722], the “%Inh” value in the test on CDKL2 worked out at 30%; in the test with CDKL3, 0%; with CDKL5 it was 0%; with CHEK1 it was 8%; in the test on CHEK2, 0%; in the test on CIT, 2%. Further, the “%Inh” value in the test on CLK1 was 21%; in the test with CLK2 it was 0%; in the test on CLK3 it was 24%; in the test with CLK4, 17%.
For the molecule `CCc1nc(-c2cccc(C)c2)c(-c2ccnc(NC(=O)c3ccccc3)c2)s1`, the “%Inh” value is 0% in the test with CDKL2; 0% in the test on CDKL3; 10% with CDKL5; 0% with CHEK1; 34% in the test with CHEK2; 42% in the test with CIT. Further, the “%Inh” value with CLK1 was 0%; in the test with CLK2 it was 0%; in the test with CLK3, 0%; with CLK4 it was 16%.
`Fc1cccc(COc2ccc(Nc3ncnc4nn5ccccc5c34)cc2Cl)c1` [GW689066]: the “%Inh” value came to 1% in the test on CDKL2; 0% in the test on CDKL3; 0% in the test on CDKL5; 0% with CHEK1; 28% in the test on CHEK2; 0% with CIT. Further, the “%Inh” value in the test with CLK1 came out at 9%; in the test on CLK2 it was 0%; with CLK3 it was 0%; with CLK4 it was 0%.
Consider `COc1ccc(NC(=O)c2ccc(-c3cc(-c4nnc(C)o4)ccc3C)cc2)cc1` [GW595885], for which the “%Inh” value in the test on CDKL2 worked out at 13%; with CDKL3, 0%; in the test with CDKL5 it was 0%; in the test with CHEK1 it was 0%; in the test with CHEK2, 0%; with CIT it was 22%. For the same molecule, the “%Inh” value with CLK1 was 17%; in the test on CLK2, 0%; in the test on CLK3 it was 94.8%; in the test on CLK4, 20%.
For `Cl.Cn1ccc(-c2cccc(Nc3ccnc4cc(-c5nccs5)ccc34)c2)n1` [GW525701], the “%Inh” value in the test with CDKL2 is on record as 61%; in the test on CDKL3, 0%; in the test on CDKL5, 0%; in the test on CHEK1 it was 24%; in the test on CHEK2, 0%; in the test on CIT, 3%. Further, the “%Inh” value in the test on CLK1 was 1%; in the test on CLK2, 0%; with CLK3 it was 0%; in the test with CLK4 it was 37%.
`COc1cc2ncnc(Nc3ccc(OCc4ccccc4Br)c(Cl)c3)c2cc1OC.Cl` [GI261590]: the “%Inh” value with CDKL2 amounted to 26%; in the test with CDKL3, 2%; in the test with CDKL5, 0%; in the test on CHEK1, 0%; with CHEK2, 47%; with CIT it was 29%. In addition, the “%Inh” value amounted to 28% in the test on CLK1, 0% in the test with CLK2, 0% with CLK3 and 17% with CLK4.
With `Fc1ccc(-c2ncn(CCCNCc3ccccc3)c2-c2ccncc2)cc1`, the “%Inh” value is recorded as 0% in the test with CDKL2; 1% in the test on CDKL3; 21% in the test on CDKL5; 17% with CHEK1; 0% in the test with CHEK2; 27% with CIT. Moreover, the “%Inh” value came out at 33% with CLK1, 1% in the test with CLK2, 0% in the test with CLK3 and 0% with CLK4.
For `Nc1nc(-c2ccc3c(N)n[nH]c3c2)cc(N2CCCCC2)n1` [GSK2228768], the “%Inh” value in the test with CDKL2 is 0%; in the test on CDKL3, 0%; with CDKL5 it was 2%; with CHEK1 it was 0%; with CHEK2 it was 0%; in the test on CIT it was 18%. In addition, the “%Inh” value turned out to be 29% in the test on CLK1, 0% in the test on CLK2, 8% with CLK3 and 19% with CLK4.
In the case of `Fc1ccc(Nc2nccc(-c3c(-c4ccc(Cl)cc4)nn4ncccc34)n2)cc1F` [GW829058], the “%Inh” value in the test with CDKL2 is 22%; with CDKL3, 21%; with CDKL5, 23%; in the test with CHEK1, 12%; in the test with CHEK2, 1%; in the test with CIT it was 0%. Further, the “%Inh” value stood at 0% in the test with CLK1, 10% with CLK2, 10% in the test with CLK3 and 5% with CLK4.
`COc1ccc(-c2nc3n(c2-c2ccncc2)CCC3)cc1` [SKF-104493]: the “%Inh” value with CDKL2 (1 µM) is 0% and 1%; in the test with CDKL3 (1 µM) it was 1% and 0%; in the test on CDKL5 (1 µM), 2% and 0%; in the test on CHEK1 (1 µM) it was 0% and 13%; in the test with CHEK2 it was 0%; with CIT (1 µM), 16% and 15%. The “%Inh” value in the test on CLK1 (1 µM) was 16% and 11%; with CLK2 (1 µM), 0% and 6%; in the test with CLK3 (1 µM), 5% and 1%; in the test on CLK4 (1 µM), 10% and 0%.
Turning to `Nc1nccc2scc(-c3ccc4c(c3)CCN4C(=O)Cc3cc(F)ccc3F)c12` [GSK2587663], the “%Inh” value in the test with CDKL2 was 17%; with CDKL3 it was 0%; with CDKL5, 0%; in the test with CHEK1, 8%; in the test on CHEK2 it was 10%; in the test with CIT, 27%. Also, the “%Inh” value worked out at 24% in the test on CLK1, 0% in the test with CLK2, 93.5% in the test with CLK3 and 19% in the test with CLK4.
Turning to `CSc1nn2c(=O)cc(N3CCOCC3)nc2n1Cc1cccc(Cl)c1Cl` [GSK2347225], the “%Inh” value is recorded as 27% with CDKL2; 0% in the test with CDKL3; 8% with CDKL5; 15% in the test with CHEK1; 0% with CHEK2; 35% in the test with CIT. Further, the “%Inh” value stood at 40% in the test on CLK1, 0% with CLK2, 100% in the test on CLK3 and 12% in the test on CLK4.
As to `C[C@@H]1CCN(C(=O)CO)C[C@@H]1N(C)c1ncnc2[nH]ccc12`, the “%Inh” value was found to be 2% in the test on CDKL2; 0% with CDKL3; 0% in the test with CDKL5; 0% with CHEK1; 1% with CHEK2; 0% in the test on CIT. Besides, the “%Inh” value in the test with CLK1 is reported as 3%; with CLK2, 6%; in the test with CLK3, 0%; with CLK4, 0%.
As for `CCc1nc(-c2cccc(N(C)S(=O)(=O)c3ccccc3)c2)c(-c2ccnc(Nc3ccc(N4CCN(C(C)=O)CC4)nc3)n2)s1` [GSK1645895], the “%Inh” value in the test on CDKL2 was determined as 47%; in the test with CDKL3, 0%; in the test on CDKL5 it was 4%; in the test on CHEK1, 7%; with CHEK2, 0%; in the test on CIT, 31%. Moreover, the “%Inh” value is given as 25% in the test on CLK1, 12% in the test on CLK2, 27% with CLK3 and 0% in the test on CLK4.
For `Cn1ccc2ncnc(Nc3ccc(Oc4cccc(Cl)c4)c(Cl)c3)c21`, the “%Inh” value is reported as 23% in the test with CDKL2; 26% in the test with CDKL3; 23% with CDKL5; 2% with CHEK1; 7% in the test with CHEK2; 0% in the test with CIT. Also, the “%Inh” value with CLK1 is reported as 0%; in the test with CLK2 it was 0%; in the test with CLK3, 0%; with CLK4 it was 1%.
On to `CC(C)(C)OC(=O)NC1CCCN(c2cc(-c3ccc4c(N)n[nH]c4c3)nc(N)n2)C1` (stereo not drawn) [GSK2286096], for which the “%Inh” value in the test on CDKL2 came to 5%; in the test on CDKL3, 0%; in the test with CDKL5, 7%; in the test on CHEK1, 0%; in the test on CHEK2 it was 0%; in the test on CIT it was 26%. Besides, the “%Inh” value in the test on CLK1 stood at 55%; in the test on CLK2, 27%; in the test on CLK3, 7%; in the test with CLK4 it was 16%.
